In the library only some 1.5% were active in any assay of this set; here they are far more common.
TLR4 MyD88 comp: blocks binding of human TLR4 to MyD88; O00206+Q99836; HeLa CL3-4 TLR4/MyD88 BLA complementation, FRET ratio; inhibition, % at 8.4 µM; 0.18% of 200,000 active; in the data active = inhibition above about 25%;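 also: 0% = vehicle and 100% = reference inhibitor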
NOD2 RIPK2 PPI: inhibitors of human NOD2-RIPK2 interaction | AID 624267 | inhibition, % at 4.98 µM | 0.38% of 360,000 active | O43353 | CHO BLA complementation NOD2-RIPK2, CCF4 ratio; in the data active = inhibition above about 21%;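 also: 0% = vehicle only and 100% = reference blocker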
Target sequence (O43353 whole entry, looked up): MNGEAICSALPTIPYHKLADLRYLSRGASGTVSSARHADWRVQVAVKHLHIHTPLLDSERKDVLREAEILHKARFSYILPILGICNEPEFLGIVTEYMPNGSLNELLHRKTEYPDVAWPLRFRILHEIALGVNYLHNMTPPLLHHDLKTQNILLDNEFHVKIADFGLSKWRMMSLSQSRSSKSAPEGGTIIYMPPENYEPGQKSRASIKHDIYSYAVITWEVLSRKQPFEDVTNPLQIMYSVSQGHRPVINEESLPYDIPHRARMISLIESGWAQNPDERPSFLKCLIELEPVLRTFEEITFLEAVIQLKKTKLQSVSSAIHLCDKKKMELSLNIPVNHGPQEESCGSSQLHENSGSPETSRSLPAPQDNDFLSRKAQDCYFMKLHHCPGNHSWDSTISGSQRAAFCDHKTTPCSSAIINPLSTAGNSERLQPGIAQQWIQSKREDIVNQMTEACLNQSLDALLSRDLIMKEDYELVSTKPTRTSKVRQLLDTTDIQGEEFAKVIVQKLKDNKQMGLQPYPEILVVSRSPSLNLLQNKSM
Myeloid diff MLP: promotes myeloid progenitor differentiation. 1% of 360,000 active. calls only at 10 µM. ER-HoxA9 myeloid progenitors, lysozyme-GFP differentiation, flow cytometry;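 active = normalized GFP-positive differentiation at or above the plate's own cutoff, the solvent-only control mean plus 3 SD; inconclusive = no clear call, values can overlap the other calls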;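 also: cells exposed to compound for four days before flow analysis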
TLR9-MyD88 inh: inhibitors of human TLR9-MyD88 binding | Q9NR96+Q99836 | 0.21% of 340,000 active | CHO BLA complementation TLR9-MyD88, CCF4 FRET ratio | AID 504734 | inhibition, % at 4.98 µM;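 active = inhibition above the mean over all tested compounds plus 3 SD, cut at about 21% in these data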;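 also: 0% = DMSO only wells and 100% = clavulanate BLA inhibitor control wells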
* = called active by the depositor; i = inactive; ? = inconclusive; · = no result given; + = active, no number.

SMILES | TLR4 MyD88 comp | NOD2 RIPK2 PPI | Myeloid diff MLP | TLR9-MyD88 inh
CCc1nc2ccc(C(=O)NCc3ccc(OC)cc3)cn2c1N(C)CCC(C)C | · | -8 | i | ·
C=C1C(=O)[C@]23C[C@H]1CC[C@H]2[C@]1(C)[C@@H](O)CC[C@@](C)(C(=O)O)[C@H]1C[C@@H]3O | · | -4 | + | ·
NC(=O)c1ccc(N2CCN(c3ccccc3O)CC2)c([N+](=O)[O-])c1 | -8 | 6 | i | -13
CCCCCN1CC(=O)N2C(C)c3[nH]c4ccccc4c3C[C@H]2C1=O (stereo not given in full) | · | 5 | + | 0
COC(=O)[C@]12CCCCC=C1N(Cc1cccc3ccccc13)C(=O)[C@H](CC(=O)NCCCN1CCCC1=O)C2 | · | -2 | i | ·
CCc1nc2ccc(C(=O)NCc3ccccc3OC)cn2c1N(C)Cc1ccc(N(C)C)cc1 | · | 1 | i | ·
Cc1ccc2nc(-c3cccc(SC4CCCCC4)c3)c(NC3CCCCC3)n2c1 | · | -4 | i | 5
Cc1sc2nc(CN3CCOCC3)nc(Cl)c2c1C | 7 | 1 | i | 1
CN1CCCN(S(=O)(=O)c2cccc(C(F)(F)F)c2)c2nc3ccccc3nc21 | · | -16 | + | -6
COc1ccc(C2C3=C(CC(C)(C)CC3=O)Nc3c2c(=O)[nH]c2nc(C)nn32)cc1 (stereo not given) | 0 | -15 | + | -3
O=C(NCc1ccccn1)c1cc(-c2ccc(-c3ccccc3)cc2)nc2ccccc12 | 7 | -20 | + | 4
c1ccc(N2CCN(Cc3nc4ccccc4[nH]3)CC2)nc1 | · | 1 | + | -10
Cc1ccc(C2=CC(c3ccccc3)n3ncnc3N2)c(C)c1 (stereo not given) | · | -9 | i | -7
CCN(CC)S(=O)(=O)c1ccc(N2Cc3ccccc3C2=N)cc1 | -13 | -17 | + | 2
COc1cccc(N2CCc3c(C)nc4ccc(Cl)cc4c32)c1 | · | 11 | ? | 2
CC1C(=O)OC2C1CCC1(C)C3(C)C(=O)C=CC213 (stereo not given) | · | -11 | i | ·
COc1ccc(S(=O)(=O)N(C)CC(=O)NCc2ccco2)cc1Cl | · | 1 | + | -11
Cc1sc2nc(CSc3nnnn3-c3ccc(Cl)cc3)[nH]c(=O)c2c1C | -4 | 2 | + | -9
O=C(O)c1ccccc1NC(=O)c1ccccc1Nc1ccccc1 | · | -4 | + | 9
O=C(CCc1nnc2ccc(NCc3ccco3)nn12)N1CCCCC1 | · | -12 | + | 4
COc1cc(CNc2ccc(N3CCCCC3)cc2)ccc1OCC(=O)NC(C)(C)C | · | 3 | i | -5
Cc1ccc(C)c(CSc2nnc(-c3cccs3)n2Cc2ccco2)c1 | 2 | 4 | + | 3
CS(=O)(=O)N1CCC(C(=O)Nc2ccccc2Cl)CC1 | · | -2 | i | 2
Fc1ccc(-c2c[nH]c(=S)n2Cc2ccccc2)cc1 | -24 | -7 | i | -6
Cc1[nH]c(=O)c(C(=O)/C=C/c2ccccc2F)c2c1CCCC2 | -9 | 23* | i | 6
SMILES | TLR4 MyD88 comp | NOD2 RIPK2 PPI | Myeloid diff MLP | TLR9-MyD88 inh
N/C(Cc1nc2ccccc2s1)=N\O | · | 3 | + | -1
CC(C)(C)c1ccc(C(O)c2ncc(-c3ccc(F)cc3)[nH]2)cc1 (stereo not given) | · | 11 | i | ·
CCOC(=O)C1=NN(C(=O)c2ccccc2)C(O)(c2ccc(C)cc2)C1 (stereo not given) | -14 | -2 | i | -2
O=C(Nc1cccnc1)c1ccc2nc(-c3ccccc3)c(-c3ccccc3)nc2c1 | 7 | 3 | + | 0
CN1CCCC(C)(C(=O)Nc2ccc(-n3cccc3)cc2)C1 (stereo not given) | · | -4 | i | ·
Nc1cc2c(cc1N)-c1ccccc1C2 | · | -8 | + | 1
CC(C)CN1CCN(C(=O)COC(=O)c2ccc(S(C)(=O)=O)c([N+](=O)[O-])c2)CC1 | · | 19 | + | ·
Cc1cc(C)n2c(NCc3ccccc3)c(-c3cc4ccccc4o3)nc2n1 | · | -3 | + | ·
C[C@@H]1ON(C)[C@H]2C[C@H]3c4[nH]c5ccccc5c4CCN3C[C@@H]12 | · | -5 | + | 0
Cc1ccc(N2CCN(C(=O)C(=O)c3ccc4c(c3)OCO4)CC2)cc1 | · | -1 | i | ·
Cc1cc(C)c(-n2c(SCCS(=O)(=O)c3ccc(F)cc3)n[nH]c2=O)c(C)c1 | · | 1 | i | 1
CC1(C(=O)NCc2ccccc2)CN(S(C)(=O)=O)CC(=O)N1C1CC1 (stereo not given) | · | -17 | i | ·
O=C1C(=Cc2ccccc2O)SC(=S)N1CCCN1CCOCC1 | · | -1 | i | 8
Cc1cccc(NC(=O)CN2CCN(C(=O)c3cc(C4CC4)nn3-c3ccccc3)CC2)c1C | · | -2 | + | -1
CCSc1ccc2cc(OC)ccc2[n+]1CC | 1 | 8 | + | -8
Cc1cc(F)cc(-c2cc(C(=O)NCc3ccccn3)[nH]n2)c1 | · | -14 | i | ·
O=C(C1CCCN(S(=O)(=O)c2cccc3nonc23)C1)N1CCN(c2ccccc2Cl)CC1 (stereo not given) | 0 | -7 | i | -7
COc1ccc([C@H]2CC(=O)C=C(c3cc(OC)ccc3OC)C2)cc1 | · | -3 | + | 1
CN(CCCC(=O)NCc1ccco1)S(=O)(=O)c1ccccc1 | 9 | -3 | + | -1
CCOC(=O)[C@]12CCCC=C1N(Cc1cccc3ccccc13)C(=O)[C@H](CC(=O)N1CCCCC1)C2 | · | -1 | i | ·
COC(=O)[C@]12CCCCC=C1N(Cc1ccc3c(c1)OCO3)C(=O)[C@H](CC(=O)NCC13CC4CC(CC(C4)C1)C3)C2 | · | -6 | i | ·
N#CC1=C(N)Oc2cc(N)ccc2C1c1ccc(F)cc1F (stereo not given) | · | 20 | + | 0
CCOc1ccc(C(Nc2cccnc2)c2cc(Cl)c3cccnc3c2O)cc1 (stereo not given) | 15 | 3 | + | 6
COc1ccc(N2CCN(C3CCCN(Cc4ccc(F)cc4Cl)C3)CC2)cc1 (stereo not given) | · | -3 | + | 1
CCC(C)c1ccc(S(=O)(=O)N2CCN(C(=O)c3ccc(Cl)c(S(=O)(=O)N4CCOCC4)c3)CC2)cc1 (stereo not given) | · | -7 | i | -3

Source: PubChem BioAssay (several laboratories)
